Results: PubChem BioAssay AID1159580 (chemical genetic matrix, 2015)
The campaign covered roughly 5,500 compounds. About 2,000 (36%) were called active. Roughly 18% stayed inconclusive and do not appear here. Rule as the data show it: active = normalized growth mostly below about 0.91 (no sharp cut-off); inconclusive = no clear call, values can overlap the other calls; inactive = mostly above about 0.92. The list shows a part of the results.

Experiment: chemical genetic growth profiling, strain panel (AID 1159580);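 also: tested at 20 µM; growth read once vehicle control cultures reached saturation at 30 °C; 1 = growth at the plate median or of vehicle wells; lower values mean less growth of the strain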
Details: growth OD

Measured: normalized growth

COc1ccc(C(=O)c2ccc(O)cc2)c(O)c1O
inactive: S. cerevisiae deletion strains, locus YAL013W, strain DEP1, stronger effect = lower value 1.04 | S. cerevisiae deletion strains, locus YAL021C, strain ccr4, stronger effect = lower value 0.963 | S. cerevisiae deletion strains, locus YAL026C, strain drs2, stronger effect = lower value 0.961 | S. cerevisiae deletion strains, locus YAL030W, strain snc1, stronger effect = lower value 0.967 | S. cerevisiae deletion strains, locus YBL061C, strain skt5, stronger effect = lower value 0.97 | S. cerevisiae deletion strains, locus YBR009C, strain hhf1, stronger effect = lower value 0.951 | S. cerevisiae deletion strains, locus YBR021W, strain FUR4, stronger effect = lower value 1.02 | S. cerevisiae deletion strains, locus YBR023C, strain chs3, stronger effect = lower value 0.968 | S. cerevisiae deletion strains, locus YBR171W, strain sec66, stronger effect = lower value 0.965 | S. cerevisiae deletion strains, locus YBR229C, strain ROT2, stronger effect = lower value 1.02 | S. cerevisiae deletion strains, locus YBR231C, strain swc5, stronger effect = lower value 0.96 | S. cerevisiae deletion strains, locus YBR279W, strain paf1, stronger effect = lower value 0.974 | S. cerevisiae deletion strains, locus YCL011C, strain gbp2, stronger effect = lower value 0.961 | S. cerevisiae deletion strains, locus YCL016C, strain dcc1, stronger effect = lower value 0.974 | S. cerevisiae deletion strains, locus YCL029C, strain bik1, stronger effect = lower value 0.993 | S. cerevisiae deletion strains, locus YCL061C, strain MRC1, stronger effect = lower value 0.984 | S. cerevisiae deletion strains, locus YCL069W, strain vba3, stronger effect = lower value 0.98 | S. cerevisiae deletion strains, locus YCR088W, strain abp1, stronger effect = lower value 0.973 | S. cerevisiae deletion strains, locus YDL005C, strain med2, stronger effect = lower value 0.968 | S. cerevisiae deletion strains, locus YDL035C, strain GPR1, stronger effect = lower value 1.04 | S. cerevisiae deletion strains, locus YDL040C, strain nat1, stronger effect = lower value 0.972 | S. cerevisiae deletion strains, locus YDL074C, strain BRE1, stronger effect = lower value 1.01 | S. cerevisiae deletion strains, locus YDL101C, strain DUN1, stronger effect = lower value 1.02 | S. cerevisiae deletion strains, locus YDL134C, strain PPH21, stronger effect = lower value 1.01 | S. cerevisiae deletion strains, locus YDL185W, strain tfp1, stronger effect = lower value 0.995 | S. cerevisiae deletion strains, locus YDL192W, strain arf1, stronger effect = lower value 0.997 | S. cerevisiae deletion strains, locus YDR001C, strain nth1, stronger effect = lower value 0.973 | S. cerevisiae deletion strains, locus YDR069C, strain doa4, stronger effect = lower value 0.928 | S. cerevisiae deletion strains, locus YDR101C, strain arx1, stronger effect = lower value 1 | S. cerevisiae deletion strains, locus YDR137W, strain rgp1, stronger effect = lower value 0.975 | S. cerevisiae deletion strains, locus YDR159W, strain sac3, stronger effect = lower value 0.959 | S. cerevisiae deletion strains, locus YDR162C, strain NBP2, stronger effect = lower value 1.04 | S. cerevisiae deletion strains, locus YDR195W, strain ref2 0.969 | S. cerevisiae deletion strains, locus YDR297W, strain sur2, stronger effect = lower value 0.969 | S. cerevisiae deletion strains, locus YDR318W, strain mcm21, stronger effect = lower value 0.997 | S. cerevisiae deletion strains, locus YDR334W, strain swr1, stronger effect = lower value 0.952 | S. cerevisiae deletion strains, locus YDR335W, strain msn5, stronger effect = lower value 0.983 | S. cerevisiae deletion strains, locus YDR388W, stronger effect = lower value 0.985 | S. cerevisiae deletion strains, locus YDR392W, strain spt3, stronger effect = lower value 0.852 | S. cerevisiae deletion strains, locus YDR502C, strain sam2, stronger effect = lower value 0.968 | S. cerevisiae deletion strains, locus YEL003W, strain gim4, stronger effect = lower value 0.962 | S. cerevisiae deletion strains, locus YEL037C, strain rad23, stronger effect = lower value 0.965 | S. cerevisiae deletion strains, locus YEL061C, strain CIN8 (second series), stronger effect = lower value 0.955 | S. cerevisiae deletion strains, locus YEL061C, strain CIN8, stronger effect = lower value 1.01 | S. cerevisiae deletion strains, locus YER015W, strain faa2, stronger effect = lower value 0.961 | S. cerevisiae deletion strains, locus YER016W, strain bim1, stronger effect = lower value 0.978 | S. cerevisiae deletion strains, locus YER110C, stronger effect = lower value 0.983 | S. cerevisiae deletion strains, locus YER111C, strain swi4, stronger effect = lower value 0.963 | S. cerevisiae deletion strains, locus YER155C, strain BEM2 (second series), stronger effect = lower value 0.911 | S. cerevisiae deletion strains, locus YER155C, strain BEM2, stronger effect = lower value 1.02 | S. cerevisiae deletion strains, locus YER167W, strain BCK2, stronger effect = lower value 1.02 | S. cerevisiae deletion strains, locus YFR010W, strain ubp6, stronger effect = lower value 0.942 | S. cerevisiae deletion strains, locus YGL078C, strain dbp3, stronger effect = lower value 0.961 | S. cerevisiae deletion strains, locus YGL086W, strain mad1, stronger effect = lower value 0.992 | S. cerevisiae deletion strains, locus YGL167C, strain pmr1, stronger effect = lower value 0.952 | S. cerevisiae deletion strains, locus YGL173C, strain kem1, stronger effect = lower value 0.969 | S. cerevisiae deletion strains, locus YGL227W, strain vid30, stronger effect = lower value 0.937 | S. cerevisiae deletion strains, locus YGL240W, strain doc1, stronger effect = lower value 0.94 | S. cerevisiae deletion strains, locus YGL248W, strain PDE1, stronger effect = lower value 0.986 | S. cerevisiae deletion strains, locus YGL253W, strain hxk2, stronger effect = lower value 0.984 | S. cerevisiae deletion strains, locus YGR135W, strain pre9, stronger effect = lower value 0.95 | S. cerevisiae deletion strains, locus YGR252W, strain gcn5, stronger effect = lower value 0.893 | S. cerevisiae deletion strains, locus YHR013C, strain ard1, stronger effect = lower value 0.916 | S. cerevisiae deletion strains, locus YHR027C, strain rpn1, stronger effect = lower value 0.988 | S. cerevisiae deletion strains, locus YHR079C, strain IRE1 (second series), stronger effect = lower value 0.985 | S. cerevisiae deletion strains, locus YHR094C, strain hxt1, stronger effect = lower value 0.978 | S. cerevisiae deletion strains, locus YHR129C, strain ARP1, stronger effect = lower value 1.01 | S. cerevisiae deletion strains, locus YHR142W, strain chs7, stronger effect = lower value 0.987 | S. cerevisiae deletion strains, locus YHR200W, strain rpn10, stronger effect = lower value 0.973 | S. cerevisiae deletion strains, locus YIL066C, strain RNR3, stronger effect = lower value 1.03 | S. cerevisiae deletion strains, locus YIL073C, strain SPO22, stronger effect = lower value 0.992 | S. cerevisiae deletion strains, locus YIL125W, strain kgd1, stronger effect = lower value 1 | S. cerevisiae deletion strains, locus YIR030C, strain dcg1, stronger effect = lower value 0.994 | S. cerevisiae deletion strains, locus YJL092W, strain hpr5, stronger effect = lower value 0.978 | S. cerevisiae deletion strains, locus YJL095W, strain BCK1 (second series), stronger effect = lower value 0.977 | S. cerevisiae deletion strains, locus YJL095W, strain BCK1, stronger effect = lower value 0.986 | S. cerevisiae deletion strains, locus YJL115W, strain asf1, stronger effect = lower value 0.985 | S. cerevisiae deletion strains, locus YJL129C, strain trk1, stronger effect = lower value 0.935 | S. cerevisiae deletion strains, locus YJL134W, strain LCB3, stronger effect = lower value 1.02 | S. cerevisiae deletion strains, locus YJL154C, strain vps35, stronger effect = lower value 0.972 | S. cerevisiae deletion strains, locus YJL164C, strain tpk1, stronger effect = lower value 0.979 | S. cerevisiae deletion strains, locus YJL166W, strain qcr8, stronger effect = lower value 0.972 | S. cerevisiae deletion strains, locus YJL168C, strain set2, stronger effect = lower value 1 | S. cerevisiae deletion strains, locus YJL187C, strain SWE1 (second series), stronger effect = lower value 0.998 | S. cerevisiae deletion strains, locus YJL187C, strain SWE1, stronger effect = lower value 0.968 | S. cerevisiae deletion strains, locus YKL009W, strain mrt4, stronger effect = lower value 1.01 | S. cerevisiae deletion strains, locus YKL068W, stronger effect = lower value 0.991 | S. cerevisiae deletion strains, locus YKL085W, strain MDH1 (second series), stronger effect = lower value 1 | S. cerevisiae deletion strains, locus YKL085W, strain MDH1, stronger effect = lower value 1 | S. cerevisiae deletion strains, locus YKL160W, strain elf1, stronger effect = lower value 0.994 | S. cerevisiae deletion strains, locus YKR001C, strain vps1, stronger effect = lower value 1 | S. cerevisiae deletion strains, locus YKR026C, strain gcn3, stronger effect = lower value 0.948 | S. cerevisiae deletion strains, locus YKR091W, strain srl3, stronger effect = lower value 0.972 | S. cerevisiae deletion strains, locus YLL001W, strain dnm1, stronger effect = lower value 0.986 | S. cerevisiae deletion strains, locus YLL026W, stronger effect = lower value 0.978 | S. cerevisiae deletion strains, locus YLL041C, strain sdh2, stronger effect = lower value 0.992 | S. cerevisiae deletion strains, locus YLR027C, strain aat2, stronger effect = lower value 0.965 | S. cerevisiae deletion strains, locus YLR039C, strain RIC1, stronger effect = lower value 1.12 | S. cerevisiae deletion strains, locus YLR058C, strain SHM2, stronger effect = lower value 1.01 | S. cerevisiae deletion strains, locus YLR102C, strain apc9, stronger effect = lower value 0.966 | S. cerevisiae deletion strains, locus YLR221C, strain rsa3, stronger effect = lower value 0.933 | S. cerevisiae deletion strains, locus YLR258W, strain gsy2, stronger effect = lower value 0.969 | S. cerevisiae deletion strains, locus YLR262C, strain YPT6 (second series), stronger effect = lower value 0.936 | S. cerevisiae deletion strains, locus YLR268W, strain sec22, stronger effect = lower value 1.01 | S. cerevisiae deletion strains, locus YLR320W, strain mms22, stronger effect = lower value 0.968 | S. cerevisiae deletion strains, locus YLR330W, strain CHS5, stronger effect = lower value 1.02 | S. cerevisiae deletion strains, locus YLR342W, strain FKS1 (second series), stronger effect = lower value 1.02 | S. cerevisiae deletion strains, locus YLR342W, strain FKS1, stronger effect = lower value 0.952 | S. cerevisiae deletion strains, locus YLR357W, strain rsc2, stronger effect = lower value 0.909 | S. cerevisiae deletion strains, locus YLR370C, strain arc18, stronger effect = lower value 0.968 | S. cerevisiae deletion strains, locus YLR371W, strain rom2, stronger effect = lower value 0.982 | S. cerevisiae deletion strains, locus YLR384C, strain iki3, stronger effect = lower value 0.984 | S. cerevisiae deletion strains, locus YLR418C, strain cdc73, stronger effect = lower value 0.986 | S. cerevisiae deletion strains, locus YML016C, strain PPZ1, stronger effect = lower value 1.02 | S. cerevisiae deletion strains, locus YML032C, strain rad52, stronger effect = lower value 0.97 | S. cerevisiae deletion strains, locus YML120C, strain ndi1, stronger effect = lower value 0.954 | S. cerevisiae deletion strains, locus YML124C, strain tub3, stronger effect = lower value 0.981 | S. cerevisiae deletion strains, locus YMR058W, strain fet3, stronger effect = lower value 0.94 | S. cerevisiae deletion strains, locus YMR078C, strain ctf18, stronger effect = lower value 0.971 | S. cerevisiae deletion strains, locus YMR125W, strain sto1, stronger effect = lower value 0.97 | S. cerevisiae deletion strains, locus YMR129W, stronger effect = lower value 0.965 | S. cerevisiae deletion strains, locus YMR205C, strain PFK2, stronger effect = lower value 0.946 | S. cerevisiae deletion strains, locus YMR223W, strain ubp8, stronger effect = lower value 0.978 | S. cerevisiae deletion strains, locus YMR231W, strain pep5, stronger effect = lower value 0.979 | S. cerevisiae deletion strains, locus YMR307W, strain GAS1, stronger effect = lower value 0.992 | S. cerevisiae deletion strains, locus YNL067W, strain RPL9B, stronger effect = lower value 0.998 | S. cerevisiae deletion strains, locus YNL071W, strain lat1, stronger effect = lower value 0.984 | S. cerevisiae deletion strains, locus YNL153C, strain GIM3, stronger effect = lower value 0.985 | S. cerevisiae deletion strains, locus YNL209W, strain ssb2, stronger effect = lower value 0.975 | S. cerevisiae deletion strains, locus YNL233W, strain BNI4, stronger effect = lower value 0.989 | S. cerevisiae deletion strains, locus YNL248C, strain rpa49, stronger effect = lower value 0.995 | S. cerevisiae deletion strains, locus YNL250W, strain rad50, stronger effect = lower value 0.981 | S. cerevisiae deletion strains, locus YNL271C, strain bni1, stronger effect = lower value 0.984 | S. cerevisiae deletion strains, locus YNL298W, strain CLA4, stronger effect = lower value 0.991 | S. cerevisiae deletion strains, locus YNL307C, strain MCK1, stronger effect = lower value 0.97 | S. cerevisiae deletion strains, locus YNL322C, strain KRE1 (second series), stronger effect = lower value 0.952 | S. cerevisiae deletion strains, locus YNR049C, strain mso1, stronger effect = lower value 0.972 | S. cerevisiae deletion strains, locus YNR052C, strain pop2, stronger effect = lower value 0.979 | S. cerevisiae deletion strains, locus YOL006C, strain TOP1, stronger effect = lower value 1.15 | S. cerevisiae deletion strains, locus YOL012C, strain htz1 1.45 | S. cerevisiae deletion strains, locus YOL147C, strain pex11, stronger effect = lower value 0.994 | S. cerevisiae deletion strains, locus YOR001W, strain rrp6, stronger effect = lower value 1 | S. cerevisiae deletion strains, locus YOR061W, strain CKA2, stronger effect = lower value 1.03 | S. cerevisiae deletion strains, locus YOR069W, strain VPS5, stronger effect = lower value 1.01 | S. cerevisiae deletion strains, locus YOR070C, strain gyp1, stronger effect = lower value 0.973 | S. cerevisiae deletion strains, locus YOR080W, strain dia2, stronger effect = lower value 0.97 | S. cerevisiae deletion strains, locus YOR083W, strain WHI5, stronger effect = lower value 0.992 | S. cerevisiae deletion strains, locus YOR106W, strain vam3, stronger effect = lower value 0.964 | S. cerevisiae deletion strains, locus YOR136W, strain idh2, stronger effect = lower value 0.985 | S. cerevisiae deletion strains, locus YOR144C, strain elg1, stronger effect = lower value 0.998 | S. cerevisiae deletion strains, locus YOR184W, strain ser1, stronger effect = lower value 1.05 | S. cerevisiae deletion strains, locus YOR265W, strain rbl2, stronger effect = lower value 0.979 | S. cerevisiae deletion strains, locus YOR270C, strain vph1, stronger effect = lower value 0.957 | S. cerevisiae deletion strains, locus YOR290C, strain snf2, stronger effect = lower value 0.9 | S. cerevisiae deletion strains, locus YOR316C, strain cot1, stronger effect = lower value 0.971 | S. cerevisiae deletion strains, locus YPL051W, strain arl3, stronger effect = lower value 0.993 | S. cerevisiae deletion strains, locus YPL055C, strain LGE1, stronger effect = lower value 1.05 | S. cerevisiae deletion strains, locus YPL078C, strain atp4, stronger effect = lower value 0.986 | S. cerevisiae deletion strains, locus YPL106C, strain sse1, stronger effect = lower value 0.889 | S. cerevisiae deletion strains, locus YPL240C, strain hsp82, stronger effect = lower value 0.995 | S. cerevisiae deletion strains, locus YPL241C, strain CIN2, stronger effect = lower value 1.02 | S. cerevisiae deletion strains, locus YPR119W, strain clb2, stronger effect = lower value 0.971 | S. cerevisiae deletion strains, locus YPR141C, strain kar3, stronger effect = lower value 1.01 | S. cerevisiae deletion strains, locus YPR163C, strain tif3, stronger effect = lower value 0.983 | S. cerevisiae deletion strains, locus YPR167C, strain met16, stronger effect = lower value 0.981 | S. cerevisiae deletion strains, strain wtn01, stronger effect = lower value 0.993 | S. cerevisiae strains, strain wild type, stronger effect = lower value 1.04
